The record followed here is PubChem BioAssay (NCI).

Structures are written as SMILES. Compounds without any hit were thinned out: in the full panel of roughly 83,000, 20% have a hit.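 Treatment: one concentration, 48 hours, 96-well format. Scoring: percent growth, with anything below 10 considered active.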 A number with no mark means an inactive call. The source made the active and inactive calls.

What all share (assay): NCI-60 one-dose screen, 48 h (100 = growth as untreated, 0 = no growth, -100 = all killed)
For one assay, the system named is HCT-15 colon. The note with it: 10 µM unless noted.
The next assay deals with HT29 colon. The note with it: 10 µM unless noted.
The next assay concerns SNB-19 CNS. The note with it: 10 µM unless noted.
In the next assay the test system is U251 CNS. The note with it: 10 µM unless noted.
In another assay the test system is PC-3 prostate. The settings on record: 10 µM unless noted.
Another assay has as its system SK-MEL-5 melanoma. The note with it: 10 µM unless noted.
The test system of the next assay is UACC-62 melanoma. The settings on record: 10 µM unless noted.
For the next assay, the system named is LOX IMVI melanoma. The note with it: 10 µM unless noted.
The next assay has as its system SK-MEL-28 melanoma. The settings on record: 10 µM unless noted.
Another assay concerns SK-MEL-2 melanoma. The settings on record: 10 µM unless noted.
The next assay deals with EKVX NSCLC. The settings on record: 10 µM unless noted.
Another assay has as its system SN12C renal. The note with it: 10 µM unless noted.
Another assay deals with UO-31 renal. The settings on record: 10 µM unless noted.
In a further assay the test system is TK-10 renal. The note with it: 10 µM unless noted.
In another assay the test system is ACHN renal. The settings on record: 10 µM unless noted.
For the next assay, the system named is CAKI-1 renal. The note with it: 10 µM.
In a further assay the test system is A498 renal. The settings on record: 10 µM unless noted.
The subject of another assay is CCRF-CEM leukemia. The note with it: 10 µM unless noted.
Another assay concerns MOLT-4 leukemia. The settings on record: 10 µM unless noted.
In the next assay the test system is SNB-75 CNS. The settings on record: 10 µM unless noted.

For `Cc1cc(O)c2c(c1)C(=O)C(c1c(C)cc3c(c1O)C(=O)C=CC3=O)=CC2=O`, the growth in the assay on HCT-15 colon was 46.5%; with HT29 colon, 65.3%; with SNB-19 CNS, 99.9%; with U251 CNS, 94%; in the assay with PC-3 prostate, 82.9%; in the assay on SK-MEL-5 melanoma, 102%. The growth was 61.5% in the assay on UACC-62 melanoma; 61.3% in the assay with LOX IMVI melanoma; 71.2% in the assay on SK-MEL-28 melanoma; 123% in the assay on SK-MEL-2 melanoma; 100% in the assay with EKVX NSCLC; 74.7% in the assay with SN12C renal. The growth in the assay on UO-31 renal was -14.9% (active); in the assay on TK-10 renal, 14.2%; in the assay on ACHN renal it was -8.41% (active); in the assay on CAKI-1 renal it was 13.8%; with A498 renal, 122%; with CCRF-CEM leukemia, 19.3%. For the same molecule, the growth in the assay with MOLT-4 leukemia is 41.4%.
Turning to `NNC(=O)c1sc2nc(-c3cnccn3)cc(-c3cccs3)c2c1N`, the growth with HCT-15 colon was 89.9%; in the assay on HT29 colon it was 106%; in the assay on SNB-19 CNS, 88.2%; in the assay on U251 CNS, 90%; in the assay with PC-3 prostate, 90.1%; in the assay with SK-MEL-5 melanoma it was 97.2%. In addition, the growth in the assay with UACC-62 melanoma was 93.7%; in the assay with LOX IMVI melanoma, 83.2%; in the assay with SK-MEL-28 melanoma it was 101%; with SK-MEL-2 melanoma, 102%; in the assay with EKVX NSCLC, 86.8%; in the assay on SN12C renal it was 95.5%. Moreover, the growth in the assay on UO-31 renal was 75.9%; in the assay with TK-10 renal, 118%; with ACHN renal, 95.4%; in the assay on CAKI-1 renal, 87.6%; with A498 renal, 79.5%; in the assay with CCRF-CEM leukemia, 62.7%. The growth with MOLT-4 leukemia was 77%.
In the case of `CC[C@@](C)(NC(=O)C(C)(C)NC(=O)[C@@H](NC(=O)[C@@H]1CCCN1C(=O)C(C)(C)NC(=O)[C@H](CC(C)C)NC(=O)CNC(=O)C(C)(C)NC(=O)[C@@H](NC(=O)C(C)(C)NC(=O)[C@H](CCC(N)=O)NC(=O)[C@H](C)NC(=O)C(C)(C)NC(=O)[C@H](C)NC(=O)C(C)(C)NC(=O)[C@H](C)NC(=O)C(C)(C)NC(C)=O)C(C)C)C(C)C)C(=O)N[C@@H](CCC(N)=O)C(=O)N[C@@H](CCC(N)=O)C(=O)N[C@H](CO)CC1CCCCC1`, the growth is 101% [5 µM] in the assay on HCT-15 colon; 23% [5 µM] in the assay on HT29 colon; 24.3% [5 µM] in the assay on SNB-19 CNS; 29.2% [5 µM] in the assay on U251 CNS; 15.5% [5 µM] in the assay on PC-3 prostate; -43.5% [5 µM] (active) with SK-MEL-5 melanoma. Also, the growth in the assay with UACC-62 melanoma was 31.1% [5 µM]; with LOX IMVI melanoma, 0.772% [5 µM] (active); with SK-MEL-28 melanoma, 26.9% [5 µM]; in the assay with SK-MEL-2 melanoma it was -21.9% [5 µM] (active); with EKVX NSCLC, 65.6% [5 µM]; with SN12C renal it was 9.8% [5 µM] (active). The growth was 91.1% [5 µM] in the assay on UO-31 renal; 88.3% [5 µM] in the assay with TK-10 renal; 107% [5 µM] in the assay with ACHN renal; 39.7% [5 µM] with A498 renal; 27.4% [5 µM] with CCRF-CEM leukemia; 21% [5 µM] with MOLT-4 leukemia.
On to `O=C(CN1C(=O)S/C(=C\c2ccccc2)C1=O)Nc1ccc(C(=O)/C=C/c2cc3ccccc3nc2Cl)cc1`, for which the growth in the assay with HCT-15 colon is 88.5%; in the assay on HT29 colon, 94.8%; in the assay with SNB-19 CNS, 86.2%; with U251 CNS, 93.4%; in the assay on PC-3 prostate, 81.6%; in the assay on SK-MEL-5 melanoma it was 24.3%. For the same molecule, the growth is 66.2% in the assay on UACC-62 melanoma; 73.3% with LOX IMVI melanoma; 95.8% in the assay on SK-MEL-28 melanoma; 83.1% in the assay on SK-MEL-2 melanoma; 65.3% in the assay on EKVX NSCLC; 91.2% in the assay on SN12C renal. Further, the growth is 57.7% in the assay on UO-31 renal; 83% with ACHN renal; 64.1% in the assay on CAKI-1 renal; 86% with A498 renal; 77.2% with CCRF-CEM leukemia; 51.4% in the assay with MOLT-4 leukemia.
Turning to `COc1ccccc1/C=C/C(=O)c1nnn(-c2ccc(C(=O)O)cc2)c1C`, the growth is 71.6% in the assay with HCT-15 colon; 106% in the assay on HT29 colon; 87.9% in the assay with SNB-19 CNS; 86.4% in the assay with U251 CNS; 93.2% in the assay on PC-3 prostate; 95.7% in the assay with SK-MEL-5 melanoma. For the same molecule, the growth is 79.7% with UACC-62 melanoma; 66.1% with LOX IMVI melanoma; 97.3% with SK-MEL-28 melanoma; 98.6% in the assay on SK-MEL-2 melanoma; 87.2% with EKVX NSCLC; 84.1% in the assay with SN12C renal. Besides, the growth with UO-31 renal was 87.6%; with ACHN renal it was 94%; in the assay on CAKI-1 renal, 96%; in the assay on CCRF-CEM leukemia it was 63.9%; with MOLT-4 leukemia it was 94.4%.
On to `CCOC(=O)c1c(NCC(=O)Nc2ccc(Br)cc2)sc2c1CCCC2`, for which the growth with HCT-15 colon is -14.2% (active); in the assay on SNB-75 CNS, 46.2%; with SNB-19 CNS, 56.7%; in the assay with U251 CNS it was -6.08% (active); with PC-3 prostate, 55%; in the assay on SK-MEL-5 melanoma, 39.8%. In addition, the growth in the assay with UACC-62 melanoma is 46.9%; with LOX IMVI melanoma, 4.11% (active); with SK-MEL-28 melanoma, 67.6%; in the assay with SK-MEL-2 melanoma, 68.7%; in the assay with EKVX NSCLC it was 76%; in the assay with SN12C renal it was 18.2%. In addition, the growth with UO-31 renal is 54.3%; in the assay on TK-10 renal, 81.4%; in the assay on ACHN renal, 14.8%; in the assay with CAKI-1 renal, 27%; in the assay on CCRF-CEM leukemia it was 18.2%; with MOLT-4 leukemia it was 16.8%.
With `O=C(NCCCNc1cc(-c2cn(-c3ccccc3)nc2-c2cccc(O)c2)ccn1)Nc1cc(C(F)(F)F)cc(C(F)(F)F)c1`, the growth in the assay on HCT-15 colon is 33.4%; in the assay on SNB-75 CNS, 64.2%; in the assay with SNB-19 CNS it was 68.5%; in the assay with U251 CNS it was 51.5%; with PC-3 prostate, 39.9%; with SK-MEL-5 melanoma, 55.7%. The growth in the assay with UACC-62 melanoma is 73%; in the assay on LOX IMVI melanoma, 81.2%; in the assay with SK-MEL-28 melanoma, 83.7%; in the assay on SK-MEL-2 melanoma, 88.1%; in the assay on EKVX NSCLC, 73.3%; in the assay on UO-31 renal it was 51.4%. The growth in the assay with TK-10 renal was 93.4%; with ACHN renal, 92.6%; in the assay with CAKI-1 renal, 74.1%; in the assay with CCRF-CEM leukemia, 63.1%; with MOLT-4 leukemia, 43.3%.
Regarding `C=CCn1c(SCC(=O)Nc2cccc(C(=O)/C=C/c3ccc(OC)c(OC)c3)c2)nc2ccccc2c1=O`, the growth was 72.4% with HCT-15 colon; 83.7% in the assay on SNB-75 CNS; 77.2% with SNB-19 CNS; 76.6% in the assay on U251 CNS; 79.7% in the assay on PC-3 prostate; 97.6% with SK-MEL-5 melanoma. Also, the growth is 74.9% in the assay with UACC-62 melanoma; 79.5% in the assay with LOX IMVI melanoma; 102% with SK-MEL-28 melanoma; 100% in the assay with EKVX NSCLC; 96.8% in the assay on SN12C renal; 74.6% in the assay with UO-31 renal. In addition, the growth was 116% in the assay on TK-10 renal; 92.2% in the assay on ACHN renal; 75.7% in the assay with CAKI-1 renal; 89.3% with A498 renal; 78.5% in the assay on CCRF-CEM leukemia.
